“And” between values parts separate entries of the source, which are not always exact repeats. Identical values can stand only once. Results filed as inconclusive are left out. A structure can be active in one record and inactive in another. The source made the active and inactive calls. Unless noted, calls come from the whole dose curve; as a rule, active = well fitted curve in the direction sought with a large enough effect in the repeat runs; inconclusive = weak or mixed curves; inactive = no such curve, though single readings can be large; an effect the other way counts as inactive or inconclusive.
Key:
[1] = qHTS assay to identify small molecule agonists of the vitamin D receptor (VDR) signaling pathway - cell viability counter screen (AID 743224); note: nearly all actives have a fitted effect of over 50% in size; note: potency is the fitted concentration of half-maximal effect
Procedure, shortened: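 Here cell health was gauged by luminescent ATP detection (CellTiter-Glo, 30 min RT) in VDR-bla cells that had been incubated with test compounds for 16 h at 37C and 5% CO2.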

[2] = qHTS assay to identify small molecule antagonists of the vitamin D receptor (VDR) signaling pathway - cell viability counter screen (AID 743225); note: nearly all actives have a fitted effect of over 50% in size; note: potency is the fitted concentration of half-maximal effect
Procedure, shortened: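 Cytotoxicity counter screen read by CellTiter-Glo luminescence (30 min, room temperature) in the same wells as the VDR-bla antagonist readout. HEK 293T VDR-UAS-bla cells had 16 h at 37C with compound and 3 nM (final) 1-alpha,25-dihydroxyvitamin D3, then 2 h with FRET substrate.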

[3] = qHTS assay to identify small molecule agonists of the endoplasmic reticulum stress response signaling pathway (AID 1159516; active = well fitted activation curve with a large enough effect in the signal ratio in the repeat runs, not every such curve was filed as active; the % refers to the signal ratio; note: potency is the fitted concentration of half-maximal effect)
Procedure, shortened: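 Reporter HeLa cells (ESRE-beta-lactamase) underwent 5 hr compound incubation at 37 C and 5% CO2 in quantitative HTS format. Detection followed 2 hr of FRET substrate loading at room temperature.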

[4] = qHTS assay to identify small molecule antagonists of the retinoid-related orphan receptor gamma (ROR-gamma) signaling pathway - cell viability counter screen (AID 1159520); note: nearly all actives have a fitted effect of over 50% in size; note: potency is the fitted concentration of half-maximal effect
Procedure, shortened: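 Cytotoxicity was read from cellular ATP (CellTiter-Glo luminescence) after 16 hr at 37 C with 1 uM doxycycline induction. The inducer was added 2 hr after compound transfer to Tet-on ROR gamma CHO cells.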

[5] = biological target: Nuclear receptor ROR-gamma (Homo sapiens) (UniProt P51449); assay: qHTS assay to identify small molecule antagonists of the retinoid-related orphan receptor gamma (ROR-gamma) signaling pathway (AID 1159521; note: nearly all actives have a fitted effect of over 50% in size; note: potency is the fitted concentration of half-maximal effect)
Procedure, shortened: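 Antagonist read-out: drop in luminescence (ONE-Glo) from an RORE-LUC reporter in CHO cells with doxycycline-inducible ROR-gamma; 2 hr compound pretreatment, 1 uM doxycycline, 16 hr incubation at 37 C.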

[6] = qHTS assay to identify small molecule agonists of the AP-1 signaling pathway - cell viability counter screen (AID 1159525; calls by dose curve; note: nearly all actives have a fitted effect of over 55% in size; note: potency is the fitted concentration of half-maximal effect)
Procedure, shortened: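 Luminescent ATP readout (Cell Titer Glo, 30 min RT), normalised to DMSO and tetra n-octyl ammonium bromide controls. Cells were ME-180 AP-1-bla in 0.5% dialyzed FBS Opti-MEM, with a 5 h, 37 °C compound exposure.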

[7] = qHTS assay to identify small molecule agonists of the AP-1 signaling pathway (AID 1159526; calls by dose curve)
[8] = biological target: Retinoic acid receptor RXR-alpha (Homo sapiens) (UniProt P19793); assay: qHTS assay to identify small molecule agonists of the RXR signaling pathway (AID 1159527; calls by dose curve; note: nearly all actives have a fitted effect of over 35% in size)
Chain of Retinoic acid receptor RXR-alpha (Homo sapiens) (P19793 whole entry, looked up): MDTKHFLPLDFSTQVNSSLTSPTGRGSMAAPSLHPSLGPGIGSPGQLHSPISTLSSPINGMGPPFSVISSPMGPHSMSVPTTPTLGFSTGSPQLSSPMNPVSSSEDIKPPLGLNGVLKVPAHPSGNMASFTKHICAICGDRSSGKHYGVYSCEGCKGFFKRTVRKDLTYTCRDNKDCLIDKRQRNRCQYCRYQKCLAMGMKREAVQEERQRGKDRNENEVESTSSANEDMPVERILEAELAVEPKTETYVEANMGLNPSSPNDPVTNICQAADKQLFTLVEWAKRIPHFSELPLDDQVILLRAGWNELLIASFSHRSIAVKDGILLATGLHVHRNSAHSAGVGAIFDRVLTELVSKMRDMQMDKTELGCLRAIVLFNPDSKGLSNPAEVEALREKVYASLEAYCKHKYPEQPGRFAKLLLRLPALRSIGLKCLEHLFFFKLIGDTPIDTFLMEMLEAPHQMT
Procedure, shortened: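 Agonist-mode beta-lactamase reporter assay: HEK 293T RXR-alpha-UAS-bla cells treated 16 hr at 37 C with compounds, 9-cis retinoic acid as positive control. LiveBLAzer FRET substrate, 405 nm excitation, 460/530 nm emission.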

[9] = qHTS assay to identify small molecule agonists of the RXR signaling pathway - cell viability counter screen (AID 1159529); note: nearly all actives have a fitted effect of over 50% in size; note: potency is the fitted concentration of half-maximal effect
Procedure, shortened: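 CellTiter-Glo luminescence gave viability in the wells also read for beta-lactamase. Cells (RXR-alpha-UAS-bla HEK 293T, 2% charcoal-stripped FBS medium) had 5 hr plating, then 16 hr compound exposure at 37 C; tetraoctyl ammonium bromide served as positive control.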

[10] = qHTS assay to identify small molecule agonists of the endoplasmic reticulum stress response signaling pathway - cell viability counter screen (AID 1159517; calls by dose curve; note: nearly all actives have a fitted effect of over 50% in size; note: potency is the fitted concentration of half-maximal effect)
Procedure, shortened: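 HeLa cells carrying an ESRE-driven beta-lactamase reporter receive compound for 5 hr at 37 C. Cell viability is then gauged with CellTiter-Glo by luminescence, 30 min at room temperature.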

Measured: Potency

C(=C/c1ccccc1)/c1ccccc1
not listed: [10]
inactive: all other assays above

Oc1ccc(-c2ccc(O)cc2)cc1
not listed: [8] | [10]
inactive: all other assays above

O=C(O)CC(=O)O
not listed: [4] | [5] | [6]
inactive: all other assays above

CCCCCCCC/C=C/CCCOC(C)=O
not listed: [1] | [8] | [10]
inactive: all other assays above

CC(O)C#CC(C)O (stereo not drawn)
inactive: [3]
active: [4] 27 µM | [5] 19.1 µM | [9] 43.2 µM

CC(C)(C)C1=CC(=O)C=C(C(C)(C)C)C1=O
not listed: [4] | [5] | [6]
inactive: all other assays above

O=C1NCCN1CCN1CCC(c2cn(-c3ccc(F)cc3)c3ccc(Cl)cc23)CC1
inactive: [3] | [4]
active: [1] 11.9 µM | [2] 16.9 µM | [5] 26.6 µM | [9] 21.3 µM

[O]=[Zr]
not listed: [5] | [10]
inactive: all other assays above

CNCC[C@H](Oc1cccc2ccccc12)c1cccs1
active: [1] 11.9 µM | [2] 8.49 µM | [9] 23.9 µM
inactive: [3] | [10] | [6]

c1cc2c3c(c1)ccc1cccc(c13)C2
inactive: [3] | [4] | [5] | [6]
active: [1] 56.1 µM

CCCCCCOc1ccc(O)cc1
inactive: [2] | [3] | [4] | [5]

C[Si](C)(C)Cl
not listed: [6] | [10]
inactive: all other assays above

C=CC(=O)OCCC#N
inactive: [1] | [2] | [3] | [10] | [6] | [9]

Cn1cnc2ncnc(N)c21
not listed: [10]
inactive: all other assays above

CCN(CC)CCNc1ccc(CO)c2sc3ccccc3c(=O)c12
inactive: [3] | [10] | [6] | [7]
active: [9] 6.01 µM

CN(Cc1cc(Br)cc(Br)c1N)C1CCCCC1
active: [1] 26.6 µM
inactive: [2] | [3] | [4] | [5]

Cc1nc(Nc2ncc(C(=O)Nc3c(C)cccc3Cl)s2)cc(N2CCN(CCO)CC2)n1
inactive: [2] | [3] | [10] | [6] | [9]

O=C(Nc1ccc(Cl)c(Cl)c1)c1cc(Cl)cc(Cl)c1O
active: [1] 1.95 µM | [2] 2.75 µM | [3] 19.5 µM | [4] 9.69 µM | [5] 2.17 µM | [9] 19.5 µM

CCCCCCC(C)Nc1ccc(Nc2ccccc2)cc1 (stereo not drawn)
active: [1] 38.9 µM | [2] 43.6 µM | [6] 49 µM
inactive: [3]

O=C(O)c1cccc(Cl)n1
active: [1] 24.5 µM
inactive: [3] | [6] | [7] | [9]

CCCCN(CCCC)CCC(O)c1cc2c(Cl)cc(Cl)cc2c2cc(C(F)(F)F)ccc12 (stereo not drawn)
inactive: [1] | [3]
active: [5] 29.8 µM | [9] 23.9 µM

C[C@]12CC[C@H]3C(=CCc4cc(O)ccc43)[C@@H]1CCC2=O
active: [9] 21.9 µM
inactive: [1] | [3] | [5] | [7]

CC(C)=C1CC[C@@H](C)CC1=O
not listed: [4] | [10]
inactive: all other assays above

Cc1ccc(CCn2c3c(c4cc(Cl)ccc42)CN(C)CC3)cn1
active: [9] 16.9 µM
not listed: [4] | [8] | [10]
inactive: all other assays above

CCCCCCCOC(=O)c1ccc(O)cc1
inactive: [4] | [5] | [8]
active: [2] 38.9 µM | [10] 54.9 µM | [6] 49 µM | [9] 55 µM

CC(=O)OC(OC(C)=O)c1ccc([N+](=O)[O-])o1
active: [1] 44.4 µM | [2] 49.8 µM | [5] 31.2 µM | [9] 49.8 µM
inactive: [3]

CN(C)CCOC(c1ccccc1)c1ccccc1 (tested in a mixture with another compound)
inactive: [3] | [6]

COC(=O)C1=C(C)NC(C)=C(C(=O)OCCCN2CCC(c3ccccc3)(c3ccccc3)CC2)C1c1cccc([N+](=O)[O-])c1 (stereo not drawn)
active: [1] 26.6 µM | [2] 23.9 µM | [5] 23.7 µM
inactive: [3] | [6]

C=CC(=O)OCC(O)COc1ccccc1 (stereo not drawn)
active: [5] 61.1 µM
inactive: [3] | [9]

CC(C)c1ccc(O)c(C(C)C)c1
inactive: [3] | [5]
active: [9] 38.9 µM

COC(=O)CC#N
not listed: [4] | [5] | [10]
inactive: all other assays above

O=C1OC(OC(=O)c2cccnc2Nc2cccc(C(F)(F)F)c2)c2ccccc21 (stereo not drawn)
inactive: [1] | [2] | [3] | [4] | [9]

CNC(=O)c1cc(Oc2ccc(NC(=O)Nc3ccc(Cl)c(C(F)(F)F)c3)cc2)ccn1
active: [1] 23.7 µM | [2] 12 µM | [5] 13.3 µM
inactive: [3] | [6]

CCc1cccc(C)c1
not listed: [3] | [7]
inactive: all other assays above

CC(C)(c1cc(Br)c(OCCO)c(Br)c1)c1cc(Br)c(OCCO)c(Br)c1
inactive: [3]
active: [1] 38 µM | [4] 47.5 µM | [9] 42.7 µM

CCN(CC)CCOc1ccc(C(O)(Cc2ccc(Cl)cc2)c2ccc(C)cc2)cc1 (stereo not drawn)
active: [2] 23.9 µM | [5] 29.8 µM | [9] 21.3 µM
inactive: [3]

Cc1cccc(C)c1NC(=O)CN1CCN(CCCC(c2ccc(F)cc2)c2ccc(F)cc2)CC1
active: [1] 29.8 µM | [2] 23.9 µM | [5] 21.1 µM | [9] 21.3 µM
inactive: [3]

CCOC(=O)COc1ccc(C)cc1
not listed: [4] | [10]
inactive: all other assays above

NCCCC(O)(P(=O)(O)O)P(=O)(O)O
not listed: [4] | [5] | [10]
inactive: all other assays above

CC(NCCC(c1ccccc1)c1ccccc1)c1ccccc1 (stereo not drawn)
inactive: [3] | [6]
active: [1] 23.7 µM | [5] 29.8 µM

S=P(N1CC1)(N1CC1)N1CC1
active: [1] 41 µM
inactive: [3] | [4]

O=C1C=CC(=O)N1c1ccccc1
inactive: [8]
active: [1] 11 µM | [2] 15.5 µM | [10] 34.7 µM | [4] 15.4 µM | [5] 7.7 µM | [6] 24.5 µM | [9] 15.5 µM

C=CC(=O)OCCOCC(CC)(COCCOC(=O)C=C)COCCOC(=O)C=C
active: [1] 64.3 µM | [2] 64.3 µM | [4] 11.3 µM
inactive: [3]

CCOC(=O)N1CCC(=C2c3ccc(Cl)cc3CCc3cccnc32)CC1
54.9 µM (active) and inactive: [1] | [9]
inactive: [3] | [8]
active: [5] 6.86 µM and 21.1 µM
38.9 µM (active) and inactive: [2]

CC(=O)Oc1ccc(C2(c3ccc(OC(C)=O)cc3)C(=O)Nc3ccccc32)cc1
inactive: [1] | [2] | [3] | [5] | [8] | [9]

Cc1cccc(Br)c1
active: [9] 55.3 µM
inactive: [1] | [2] | [3] | [4]

O=C1NCN(c2ccccc2)C12CCN(CCCC(c1ccc(F)cc1)c1ccc(F)cc1)CC2
active: [10] 23.9 µM | [4] 33.5 µM | [5] 26.6 µM | [6] 21.3 µM | [9] 21.3 µM

c1ccc(Nc2cccc3ccccc23)cc1
55.7 µM (active) and inactive: [1]
active: [6] 31.3 µM and 49 µM | [9] 24.9 µM
inactive: [2] | [3] | [5] | [8]

O[C@@H](c1cc(C(F)(F)F)nc2c(C(F)(F)F)cccc12)[C@H]1CCCCN1
inactive: [3] | [6]
active: [1] 21.1 µM | [2] 19 µM | [9] 15.1 µM

CN1CCN(C2Cc3ccccc3Sc3ccc(Cl)cc32)CC1 (stereo not drawn)
active: [5] 26.6 µM | [9] 23.9 µM
inactive: [3]

CCOC(=O)C1=C(C)NC(C)=C(C(=O)OCC)C1c1ccccc1/C=C/C(=O)OC(C)(C)C
active: [3] 19 µM | [4] 29.8 µM
inactive: [1] | [8]

O=C1c2c(O)ccc(O)c2C(=O)c2c(NCCNCCO)ccc(NCCNCCO)c21
active: [4] 23.7 µM
inactive: [10] | [5]

C[C@@H]1CC[C@H]2C(C)(C)[C@H]3C[C@@]12CC[C@@]3(C)O
inactive: [2] | [3] | [5] | [6] | [8]

CC(COC(=O)c1ccccc1)OC(=O)c1ccccc1 (stereo not drawn)
not listed: [3]
inactive: all other assays above

CN(C)CCCN1c2ccccc2CCc2ccccc21
inactive: [1] | [2] | [10] | [4] | [6] | [9]

COC(=O)[C@]1(C)CCC[C@@]2(C)[C@H]1CC=C1C=C(C(C)C)CC[C@@H]12
active: [10] 49 µM
not listed: [3] | [6]
inactive: all other assays above

CC(C)(c1cc(Br)c(O)c(Br)c1)c1cc(Br)c(O)c(Br)c1
inactive: [8]
active: [2] 43.5 µM | [10] 48.8 µM and 15.5 µM | [4] 60.9 µM | [6] 48.8 µM and 48.9 µM | [9] 54.8 µM and 48.9 µM and 46.3 µM

COc1cc(C(=O)NS(=O)(=O)c2ccccc2C)ccc1Cc1cn(C)c2ccc(NC(=O)OC3CCCC3)cc12
inactive: [1] | [2] | [10] | [4] | [5] | [9]

C=C(c1ccc(C(=O)O)cc1)c1cc2c(cc1C)C(C)(C)CCC2(C)C
21.9 µM (active) and inactive: [1]
active: [2] 21.3 µM | [10] 24.5 µM and 19 µM | [4] 30.6 µM | [5] 24.3 µM and 23.7 µM | [6] 30.9 µM | [9] 49 µM and 23.9 µM

CCCCCCCCCCCCCC[n+]1ccccc1
active: [1] 24.5 µM | [2] 24.5 µM | [10] 17.4 µM | [4] 61.1 µM | [5] 4.86 µM | [6] 49 µM | [9] 12.3 µM
